The text below walks through data of PubChem BioAssay (EPA / NIEHS).

Read-out in test [1]: Cyclin D2 (CCND2), CCND2 (gene 894)
Description: LTEA_HepaRG_CCND2: Life Technologies and Expression Analysis (LTEA) Assay for Cyclin D2 (CCND2) using HepaRG (AID 2283449).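 Note: CCND2 transcript measured by TaqMan qRT-PCR and normalised to three housekeeping genes.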 Conditions: mRNA level, 48 h; actives raise or lower the signal. In short, it runs like this:
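HepaRG, 48 h dosing, 8-pt half-log curve from 100 uM, 0.5% DMSO; duplicate wells. Readout: CCND2 transcript by microfluidic qRT-PCR, housekeeping-normalised; bidirectional fit vs DMSO baseline.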

Read-out in test [2]: Cyclin Dependent Kinase Inhibitor 1A (CDKN1A), CDKN1A (gene 1026)
The test can be described thus: LTEA_HepaRG_CDKN1A: Life Technologies and Expression Analysis (LTEA) Assay for Cyclin Dependent Kinase Inhibitor 1A (CDKN1A) using HepaRG (AID 2283450). Conditions: mRNA level, 48 h; actives raise or lower the signal. In short, it runs like this:
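Read-out is CDKN1A mRNA by TaqMan qRT-PCR, normalized to three housekeeping genes and fitted in both directions against the DMSO baseline. Human HepaRG cells were treated 48 h with test chemicals up to 100 uM in half-log steps, 0.5% DMSO.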

Read-out in test [3]: Cyclin D1 (CCND1), CCND1 (gene 595)
The test can be described thus: LTEA_HepaRG_CCND1: Life Technologies and Expression Analysis (LTEA) Assay for Cyclin D1 (CCND1) using HepaRG (AID 2283451).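 For AC50: differentiated human HepaRG liver cells in serum-free induction medium.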 Conditions: mRNA level, 48 h; actives raise or lower the signal. In short, it runs like this: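 HepaRG plated 48 h, medium switched to serum-free induction medium, chemicals added in duplicate (top 100 uM, half-log steps, 0.5% DMSO) for 48 h, cells lysed, RNA measured by TaqMan qRT-PCR.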

Read-out in test [4]: catalase (CAT), CAT (gene 847)
The test can be described thus: LTEA_HepaRG_CAT: Life Technologies and Expression Analysis (LTEA) Assay for catalase (CAT) using HepaRG (AID 2283452). The following applies: mRNA level, 48 h; actives raise or lower the signal. The essentials: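 HepaRG cells in serum-free induction medium, 0.5% DMSO vehicle, exposed 48 h in duplicate over 8 half-log concentrations from 100 uM. CAT mRNA measured by qRT-PCR, normalized to ACTB, GAPDH, POLR2A; bidirectional fit versus DMSO.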

Read-out in test [5]: flavin-containing dimethylaniline monooxygenases 3 (FMO3), FMO3 (gene 2328)
Description: LTEA_HepaRG_FMO3: Life Technologies and Expression Analysis (LTEA) Assay for flavin-containing dimethylaniline monooxygenases 3 (FMO3) using HepaRG (AID 2283453).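 For AC50: differentiated human HepaRG liver cells in serum-free induction medium.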 Conditions: mRNA level, 48 h; actives raise or lower the signal. In short, it runs like this: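 Eight-point concentration-response in serum-free HepaRG cultures (top 100 uM, 0.5% DMSO, 48 h). Read-out: FMO3 mRNA level normalized to three endogenous control genes, fitted bidirectionally versus vehicle.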

Read-out in test [6]: Cytochrome P450 (CYP1A1), CYP1A1 (gene 1543)
The test can be described thus: LTEA_HepaRG_CYP1A1: Life Technologies and Expression Analysis (LTEA) Assay for Cytochrome P450 (CYP1A1) using HepaRG (AID 2283454). The following applies: mRNA level, 48 h; actives raise or lower the signal. In short, it runs like this: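 HepaRG, 48 h post-plating switched to serum-free induction medium; 8-pt conc-response (top 100 uM, half-log, 0.5% DMSO), duplicates, 48 h. Lysis in RLT, TaqMan qRT-PCR for CYP1A1; gain or loss vs DMSO.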

Read-out in test [7]: CFLAR gene, CFLAR (gene 8837)
The test can be described thus: LTEA_HepaRG_CFLAR: Life Technologies and Expression Analysis (LTEA) Assay for CFLAR gene using HepaRG (AID 2283455). The following applies: mRNA level, 48 h; actives raise or lower the signal. In short, it runs like this: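 qRT-PCR read-out (Fluidigm/TaqMan) of CFLAR mRNA, normalized to three housekeeping genes, in differentiated human HepaRG cells after 48 h chemical exposure; 8-point half-log series from 100 uM in 0.5% DMSO; bidirectional curve fitting versus DMSO.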

Read-out in test [8]: Forkhead box O1 (FOXO1), FOXO1 (gene 2308)
The test can be described thus: LTEA_HepaRG_FOXO1: Life Technologies and Expression Analysis (LTEA) Assay for Forkhead box O1 (FOXO1) using HepaRG (AID 2283456). Conditions: mRNA level, 48 h; actives raise or lower the signal. The essentials: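 HepaRG, 48 h exposure, 8-pt half-log series from 100 uM in 0.5% DMSO, duplicates; Fluidigm qRT-PCR mRNA, housekeeping-normalised; bidirectional fit vs DMSO baseline.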

Read-out in test [9]: growth arrest and DNA damage 45 (GADD45A), GADD45A (gene 1647)
Description: LTEA_HepaRG_GADD45A: Life Technologies and Expression Analysis (LTEA) Assay for growth arrest and DNA damage 45 (GADD45A) using HepaRG (AID 2283458). Conditions: mRNA level, 48 h; actives raise or lower the signal. In short, it runs like this:
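HepaRG, 48 h exposure, 8 conc. (top 100 uM, half-log steps), 0.5% DMSO vehicle, duplicates. Read-out: qRT-PCR mRNA level, housekeeping-normalized (ACTB/GAPDH/POLR2A). Curves fit bidirectionally vs DMSO baseline.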

Read-out in test [10]: Forkhead box O3 (FOXO3), FOXO3 (gene 2309)
Description: LTEA_HepaRG_FOXO3: Life Technologies and Expression Analysis (LTEA) Assay for Forkhead box O3 (FOXO3) using HepaRG (AID 2283459). The following applies: mRNA level, 48 h; actives raise or lower the signal. The essentials: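 qRT-PCR readout of FOXO3 transcript, normalized to three housekeeping genes (ACTB, GAPDH, POLR2A); gain or loss fitted against 0.5% DMSO vehicle. HepaRG cells, 48 h chemical exposure, 8-point half-log series, top 100 uM.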

Read-out in test [11]: ABC Transporter (ABCB1), ABCB1 (gene 5243)
The test can be described thus: LTEA_HepaRG_ABCB1: Life Technologies and Expression Analysis (LTEA) Assay for ABC Transporter (ABCB1) using HepaRG (AID 2283460). The following applies: mRNA level, 48 h; actives raise or lower the signal. The essentials: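 HepaRG, 48 h exposure, 8-pt half-log series from 100 uM, 0.5% DMSO vehicle, duplicates. Readout: ABCB1 transcript by Fluidigm TaqMan qRT-PCR, housekeeping-normalized; bidirectional curve fit vs DMSO baseline.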

Read-out in test [12]: growth arrest and DNA damage 45 (GADD45B), GADD45B (gene 4616)
The test can be described thus: LTEA_HepaRG_GADD45B: Life Technologies and Expression Analysis (LTEA) Assay for growth arrest and DNA damage 45 (GADD45B) using HepaRG (AID 2283461). Conditions: mRNA level, 48 h; actives raise or lower the signal. In short, it runs like this: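 HepaRG, ~100,000 cells/well, 48 h plating; serum-free induction medium; cpd 100 uM top, half-log x8, 0.5% DMSO, duplicate, 48 h; lysis in RLT, RNA isolation, qRT-PCR; norm ACTB/GAPDH/POLR2A; bidirectional fit vs DMSO.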

Read-out in test [13]: ABC Transporter (ABCC3), ABCC3 (gene 8714)
The test can be described thus: LTEA_HepaRG_ABCC3: Life Technologies and Expression Analysis (LTEA) Assay for ABC Transporter (ABCC3) using HepaRG (AID 2283462). The following applies: mRNA level, 48 h; actives raise or lower the signal. In short, it runs like this:
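Human HepaRG, 48 h dosing, 8-pt half-log series from 100 uM, 0.5% DMSO vehicle, duplicates. ABCC3 mRNA by TaqMan qRT-PCR, housekeeping-normalized; bidirectional curve fit vs DMSO.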

Read-out in test [14]: ABC Transporter (ABCB11), ABCB11 (gene 8647)
The test can be described thus: LTEA_HepaRG_ABCB11: Life Technologies and Expression Analysis (LTEA) Assay for ABC Transporter (ABCB11) using HepaRG (AID 2283463). The following applies: mRNA level, 48 h; actives raise or lower the signal. In short, it runs like this: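 HepaRG, 48 h exposure, 8-pt half-log CRC top 100 uM, 0.5% DMSO vehicle, duplicates. Readout: TaqMan qRT-PCR of ABCB11 mRNA, housekeeping-normalized (ACTB/GAPDH/POLR2A). Bidirectional fit vs DMSO baseline.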

Read-out in test [15]: ABC Transporter (ABCC2), ABCC2 (gene 1244)
Description: LTEA_HepaRG_ABCC2: Life Technologies and Expression Analysis (LTEA) Assay for ABC Transporter (ABCC2) using HepaRG (AID 2283464). The following applies: mRNA level, 48 h; actives raise or lower the signal. The essentials:
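HepaRG, 48 h post-plating; serum-free induction medium; cpd 8-pt, 100 uM top, half-log, 0.5% DMSO, duplicate, 48 h. Readout: ABCC2 mRNA by qRT-PCR, norm. ACTB/GAPDH/POLR2A. Bidirectional fit vs DMSO baseline.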

Read-out in test [16]: Broad substrate specificity ATP-binding cassette transporter ABCG2 (Homo sapiens) (UniProt Q9UNQ0)
Description: LTEA_HepaRG_ABCG2: Life Technologies and Expression Analysis (LTEA) Assay for ABC Transporter (ABCG2) using HepaRG (AID 2283465). Conditions: mRNA level, 48 h; actives raise or lower the signal. The essentials: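 HepaRG, 48 h exposure, 8-pt half-log series from 100 uM, 0.5% DMSO vehicle, duplicates. Readout: ABCG2 transcript by qRT-PCR (Fluidigm array), housekeeping-normalized; bidirectional curve fit relative to DMSO baseline.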

Read-out in test [17]: ATP-citrate lyase (ACLY), ACLY (gene 47)
Description: LTEA_HepaRG_ACLY: Life Technologies and Expression Analysis (LTEA) Assay for ATP-citrate lyase (ACLY) using HepaRG (AID 2283466). Conditions: mRNA level, 48 h; actives raise or lower the signal. In short, it runs like this: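 qRT-PCR readout of ACLY transcript after 48 h chemical treatment of HepaRG cells; expression normalized to three housekeeping genes. Eight-point half-log series, highest 100 uM, 0.5% DMSO vehicle. Gain or loss fitted against DMSO baseline.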

Read-out in test [18]: Alkaline Phosphatase, Placental (ALPP) gene, ALPP (gene 250)
Description: LTEA_HepaRG_ALPP: Life Technologies and Expression Analysis (LTEA) Assay for Alkaline Phosphatase, Placental (ALPP) gene using HepaRG (AID 2283468). Conditions: mRNA level, 48 h; actives raise or lower the signal. In short, it runs like this: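 HepaRG, 48 h plating then 48 h dosing, serum-free induction medium, 0.5% DMSO. 8 conc, half-log, max 100 uM, duplicates. Endpoint: ALPP transcript by qRT-PCR, housekeeping-normalized; gain or loss fitted vs DMSO.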

A short description of test [19]: CEETOX_H295R_TESTO: CeeTox H295R High-throughput Steroidogenesis Assay for Testosterone (TESTO) (AID 2283457).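 For AC50: cells exposed to chemicals for 48 h before medium collection.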 The following applies: actives raise or lower the signal. The essentials:
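H295R, passage ≤10, 48 h dosing; media extracted with MTBE → HPLC-MS/MS for testosterone; 7-pt standard curve sets LLOQ/ULOQ; bidirectional fit vs DMSO; MTT viability same wells.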

Calls of active or inactive are those of the source. Rule for the calls: active = hit-call score of the fitted dose curve at least 0.9, where 1 is the maximum; inactive = score below 0.9.

Sequence of Broad substrate specificity ATP-binding cassette transporter ABCG2 (Homo sapiens) (Q9UNQ0 whole entry, looked up): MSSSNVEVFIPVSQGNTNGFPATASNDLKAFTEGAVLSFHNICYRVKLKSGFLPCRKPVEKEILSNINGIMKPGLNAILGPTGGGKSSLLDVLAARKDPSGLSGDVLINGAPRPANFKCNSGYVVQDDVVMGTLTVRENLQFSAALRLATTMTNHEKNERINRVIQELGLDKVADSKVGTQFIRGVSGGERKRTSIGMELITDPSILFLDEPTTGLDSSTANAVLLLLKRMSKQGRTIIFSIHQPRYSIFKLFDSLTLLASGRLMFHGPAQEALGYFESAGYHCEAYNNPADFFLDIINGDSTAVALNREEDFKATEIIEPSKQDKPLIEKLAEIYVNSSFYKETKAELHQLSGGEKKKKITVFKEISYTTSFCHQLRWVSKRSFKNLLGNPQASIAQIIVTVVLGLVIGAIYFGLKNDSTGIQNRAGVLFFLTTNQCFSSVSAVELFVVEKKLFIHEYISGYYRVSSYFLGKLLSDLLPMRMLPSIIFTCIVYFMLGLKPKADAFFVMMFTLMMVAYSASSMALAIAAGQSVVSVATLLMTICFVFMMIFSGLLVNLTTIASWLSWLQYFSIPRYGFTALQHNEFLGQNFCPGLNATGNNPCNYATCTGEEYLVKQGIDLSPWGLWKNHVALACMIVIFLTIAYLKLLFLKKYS

For `COC(=O)c1ccccc1C(=O)O`, the call in test [1], in test [2], in [3], in test [4], in test [5] and in [6] was inactive. Moreover, the call in test [7], in test [8], in test [9], in test [10], in [11] and in test [12] was inactive. Besides, the result in [13], in [14], in test [15], in test [16], in test [17] and in [18] was inactive.
As to `CCCN(CCC)C(=O)SCC`, the result in test [1], in [2], in test [3], in test [4], in [5] and in [6] was inactive. Besides, the outcome in test [7], in test [8], in test [19], in [9], in test [10] and in test [11] was inactive. Further, the compound was classed as inactive in [12], in test [13], in [14], in test [15], in [16] and in [17]. Besides, in test [18], the compound was called inactive.
One may read the AC50 as the concentration giving half of the maximal activity seen. For `CN(C)C(=O)Nc1ccc(Cl)c(Cl)c1`, the compound was classed as inactive in test [1], in test [2], in test [4], in test [7], in test [8] and in test [9]. Moreover, the compound was classed as inactive in test [11], in test [13], in [15], in test [17] and in test [18]. Further, the AC50 in test [3] is 50 µM (active); in test [5] it was 50 µM (active); in test [6], 27 µM (active); in [19], 28.1 µM (active); in [10], 22.2 µM (active); in [12] it was 66.5 µM (active). Further, the AC50 in test [14] is 50 µM (active); in test [16] it was 36.4 µM (active).
